3CLpro inhibitor – SARS-CoV 3CLpro protease inhibition | P0C6X7 | recombinant SARS-CoV 3CLpro, quenched FRET peptide cleavage | hit rate 0.14% among 290,000 | inhibition, % at 6 µM; in the data active = inhibition above about 12%
Mtb hypoxia inh – inhibitors of hypoxia-regulated fluorescent reporter in Mycobacterium tuberculosis | M. tuberculosis hypoxia-regulated fluorescent reporter, fluorescence | fluorescence inhibition, % (no concentration beside the values) | hit rate 0.1% among 300,000 | AID 1159583; in the data active = fluorescence inhibition mostly above about 23%, no sharp cut-off; inactive = mostly below about 17%
CCHFV vOTU inh – blocks the CCHF virus ovarian tumor domain protease | CCHFV vOTU protease, Pep-AMC fluorescence | AID 651958 | hit rate 0.55% among 370,000 | inhibition, % at 11.5 µM; in the data active = inhibition above about 30%
DUSP3 inh – inhibitors of human VHR1 phosphatase (DUSP3) | P51452 | inhibition, % at 13.3 µM | AID 1654 | hit rate 0.52% among 290,000 | recombinant VHR phosphatase, pNPP absorbance; in the data active = inhibition above about 50%
Target sequence (P51452 whole entry, looked up): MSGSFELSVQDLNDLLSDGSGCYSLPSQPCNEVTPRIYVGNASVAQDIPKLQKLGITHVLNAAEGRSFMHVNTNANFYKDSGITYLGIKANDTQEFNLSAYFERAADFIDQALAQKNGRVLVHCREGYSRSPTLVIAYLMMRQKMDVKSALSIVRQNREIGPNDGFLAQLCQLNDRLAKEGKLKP
PriA SSB inh – blocks PriA binding to SSB C-terminal tail; AlphaScreen SSBct-PriA binding, biotinylated peptide; inhibition, % at 33 µM; hit rate 0.6% among 430,000; AID 1272365; in the data active = inhibition mostly above about 37%, no sharp cut-off; inactive = mostly below about 20%
Hits are given with their value; n = inactive; x = no result given; ! = not confirmed by another sample. In the library only some 1.3% were active in any assay of this set; here they are far more common.

SMILES	3CLpro inhibitor	Mtb hypoxia inh	CCHFV vOTU inh	DUSP3 inh	PriA SSB inh
O=[N+]([O-])c1ccc(N2CCN(C(=S)Nc3ccc(F)cc3)CC2)cc1	n	n	n	n	n
O=C(O)c1cnc2ccccc2n1	n	n	n	n	n
CN(C)NC(=S)Nc1ccc2nc(-c3ccccn3)c(-c3ccccn3)nc2c1	n	n	n	n	79
CCCCNC(=O)CC(C(=O)N1CCc2ccccc21)n1ccnc1 (stereo not given)	n	n	n	n	n
COc1cc(/C=C2\SC(=S)N(CC(=O)Nc3ccc(O)cc3)C2=O)cc(OC)c1OC	n	n	n	56	n
COc1ccccc1NC(=O)c1sc(=S)n(-c2cc(C)ccc2C)c1N	x	x	x	x	48
COc1ccc(OC)c(NC(=O)CSc2nccn2-c2ccc(F)cc2)c1	x	x	x	x	54.0
CCOC(=O)C1=C(COC(=O)c2ccccc2OC(F)F)NC(=O)NC1C (stereo not given)	x	n	n	x	n
Nc1ccc(N=Nc2ccccc2)c2cccnc12	n	n	n	n	59.2
O=C1CN(C(=O)c2ccc(S(=O)(=O)N3CCOCC3)cc2)c2ccccc2N1	x	x	x	x	n
N#Cc1nc(COc2ccccc2F)oc1NCCc1ccccc1	n	x	n	n	43.3
CN(C)CCN(C(=O)c1cccc2ccccc12)c1nc2cc3c(cc2s1)OCO3	n	n	n	n	47
CC[C@@H](CO)NC(=O)C(=O)NCc1n[nH]c(=O)c2ccccc12	x	x	x	x	n
O=C(Cc1ccc(Cl)cc1)Nc1ccccc1Sc1ccccc1	n	n	n	n	n
O=S(=O)(N1CCCC1)n1nnc2ccccc21	x	x	x	x	n
Cc1ccc(-c2csc(NNC3=NCCCCC3)n2)cc1	x	x	x	x	62
Cc1cccc(N(C)S(=O)(=O)c2c(C)[nH]c(C)c2C(=O)N2CCCC2)c1	n	n	n	54	n
CC1CCN(S(=O)(=O)c2ccc(C(=O)Nc3nc4cc5c(cc4s3)OCCO5)cc2)CC1	x	x	x	x	n
O=C1CSC(=S)N1N=Cc1ccccc1O	x	x	n	x	n
O=C(COc1cccc2c1CCN(Cc1ccccc1F)C2=O)N1CCCCC1	n	n	n	52	n
CCC(NC(=O)c1ccccc1NC(=O)c1ccccc1)C(=O)OC (stereo not given)	n	n	n	n	52
COc1ccc(-c2nc(CS(=O)CC(=O)NCCCN3CCOCC3)c(C)o2)cc1OC (stereo not given)	n	n	n	56.7	n
O=C(Cc1ccc(F)cc1)Nc1ccc2scnc2c1	x	x	x	x	n
COc1ccc(/C=C2\SC(=S)N(CCC(=O)N(CCO)Cc3ccccc3)C2=O)cc1OC	n	n	n	57	n
CCCCOc1ccc(NC(=O)Nc2nnc(C)s2)cc1	n	x	n	57.3	n
SMILES	3CLpro inhibitor	Mtb hypoxia inh	CCHFV vOTU inh	DUSP3 inh	PriA SSB inh
O=C(NCC[C@H](O)c1ccccc1)Nc1ccccc1C(F)(F)F	x	x	x	x	n
C=CCn1cnc2c(c1=O)c1nc3ccccc3nc1n2/N=C/c1cccc(OC)c1OC	x	x	n	101	x
Cc1nc2ccccc2n1C1CC(=O)N(N(C)C)C1=O (stereo not given)	n	n	n	56	n
O=C(NCC(=O)N(c1ccccc1)C(C(=O)NC1CCCC1)c1cccnc1)c1cccs1 (stereo not given)	n	n	n	53	n
Cc1cccc(-n2cc(CN(C)Cc3nccn3C)c(-c3cccc(F)c3)n2)c1	n	n	n	n	39
O=C(/C=C/C1=Cc2ccccc2OC1)NC1CCCC1	x	x	x	x	n
COc1cc(/C=C/c2ccc3c([N+](=O)[O-])cccc3n2)ccc1OCC(=O)O	n	77	n	n	n
OCCCn1c(-c2ccccc2)csc1=Nc1ccccc1	n	n	n	n	42.1
C/C(=C\C(=S)Nc1ccccc1)Nc1ccc2ccccc2c1	n	n	n	n	67
O=C(NCC1COC2(CCCC2)O1)C(=O)NC1CC1 (stereo not given)	x	x	x	x	n
O=C(Nc1nc(-c2ccccn2)cs1)c1cc(-c2ccco2)[nH]n1	x	x	x	x	66
CCc1cc(=O)[nH]c(-n2[nH]c(-c3ccccc3)cc2=O)n1	n	x	n	n	n
CC(=NNc1nc2ccccc2o1)c1ncccn1	x	x	n	x	101
CCOc1ccccc1NC(=O)N1CCc2ncncc2C1	x	x	x	x	n
